The source of these data is PubChem BioAssay (NCI).

A short description of assay [1]: NCI Yeast Anticancer Drug Screen. Data for the rad50 strain (AID 155).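 Also: 0% = growth of vehicle-only cultures of the same strain.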 As to conditions: S. cerevisiae rad50 strain growth inhibition, active compounds read high; at 50.0 µM unless noted. In short, it runs like this:
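Inhibition values express reduced yeast growth in compound-treated cultures relative to vehicle-treated controls.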

Assay [2] in a line: NCI Yeast Anticancer Drug Screen. Data for the mec2-1 strain (AID 157). The note with it: S. cerevisiae mec2-1 strain, active compounds read high; at 50.0 µM unless noted. In short, it runs like this:
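Mutant yeast (mec2-1) grown with compound; growth inhibition relative to vehicle control reported.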

Assay [3] can be described thus: NCI Yeast Anticancer Drug Screen. Data for the sgs1 mgt1 strain (AID 161).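 Also: 0% = growth of cultures given vehicle only.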 As to conditions: S. cerevisiae sgs1 mgt1 strain, active compounds read high; at 50.0 µM unless noted. The essentials: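 Yeast cells carrying a defined DNA-repair defect were exposed to test compounds. Growth inhibition was measured relative to vehicle-treated controls.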
Assay [4] in a line: NCI Yeast Anticancer Drug Screen. Data for the cln2 rad14 strain (AID 165).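 Also: 0% = growth equal to vehicle treated cultures.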 As to conditions: S. cerevisiae cln2 rad14 strain, active compounds read high; at 50.0 µM unless noted. In short, it runs like this: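 Readout is yeast growth inhibition versus vehicle-treated controls, using a strain with cln2 and rad14 alterations exposed to compound.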
A short description of assay [5]: NCI Yeast Anticancer Drug Screen. Data for the bub3 strain (AID 167). As to conditions: S. cerevisiae bub3 mutant strain, active compounds read high; at 50.0 µM unless noted. The essentials:
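Steps: expose the mutant yeast strain to compound; grow alongside vehicle-treated cultures; measure growth; express inhibition against the vehicle cultures.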

Assay [6] is described as follows: NCI Yeast Anticancer Drug Screen. Data for the mlh1 rad18 strain (AID 175). The note with it: S. cerevisiae mlh1 rad18 strain growth inhibition, active compounds read high; at 50.0 µM unless noted. In short, it runs like this: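 Genetically defined yeast (DNA repair-deficient) exposed to compounds; growth inhibition determined relative to vehicle.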

Values joined by “and” are separate entries in the source; they are usually repeats but may differ in a detail not shown here. Equal entries are not always repeated. The panel holds about 79,000 compounds, 15% with a hit somewhere; the sample as a whole holds those more often. Unmarked numbers belong to inactive results. Active and inactive are the calls of the source. Rule as the data show it: active = growth inhibition above about 70%; inactive = the rest.

`CC1CC1C(N)C1CC1C` (stereo not drawn): the growth inhibition in assay [1] is 10.3%; in assay [2] it was 3.15%; in assay [3], -1.95%; in assay [4] it was 23.9%; in assay [5], 10.8%; in assay [6] it was 8.3%.
For the molecule `Cc1cc2ccccc2cn1`, the growth inhibition was 1% and 29.1% in assay [1]; -23.1% and 16.6% in assay [2]; 5.55% and 19.2% in assay [3]; -30.6% and -34.1% in assay [4]; 5.95% and 10.8% in assay [5]; 4.75% and 24.6% in assay [6].
As to `Cc1ccc(OCCC(=O)O)cc1`, the growth inhibition in assay [1] is 6.9%; in assay [2] it was -6.15%; in assay [3] it was -11.2%; in assay [4], -63.5%; in assay [5], -26.6%; in assay [6] it was -1.65%.
Turning to `NC(CSCCB(O)O)C(=O)O` (stereo not drawn), the growth inhibition in assay [1] is -11.7%; in assay [2], -15.2%; in assay [3], -6.5%; in assay [4], -14.6%; in assay [5], -5%; in assay [6], -20.4%.
In the case of `COC(=O)c1cc(-c2ccc(N)cc2)n2c(N)nnc2n1`, the growth inhibition in assay [1] was 15%; in assay [2] it was 23.4%; in assay [3] it was 25.8%; in assay [4], -1.55%; in assay [5], 2.45%; in assay [6] it was 18.6%.
For `CCN(CC)CCNc1c(OC)c(OC)cc2nccnc12`, the growth inhibition in assay [1] was 9.85%; in assay [2], 9.7%; in assay [3], 30.9%; in assay [4] it was 2.85%; in assay [5], 0.2%; in assay [6] it was -1.75%.
In the case of `CS(=O)(=O)OCCN(CCOS(C)(=O)=O)c1cc(C(N)=O)c([N+](=O)[O-])cc1[N+](=O)[O-]`, the growth inhibition in assay [1] is -5.05%; in assay [2], 9.55%; in assay [3], -11.7%; in assay [4], -12.9%; in assay [5], -0.35%; in assay [6] it was 16.9%.
Regarding `C1COC2(OC1)OCCCO2`, the growth inhibition in assay [1] is -14.8%; in assay [2] it was 1.35%; in assay [3] it was -7.85%; in assay [4] it was -71.5%; in assay [5], 8.75%; in assay [6] it was 3.05%.
With `CCOC(=O)C(Cc1ccc(Cl)cc1)(NC(C)=O)C(=O)OCC`, the growth inhibition in assay [1] is -1.25%; in assay [2], -13.6%; in assay [3], -4.25%; in assay [4], -23.9%; in assay [5] it was 14.4%; in assay [6], -10.4%.
`COc1cc2c(cc1OC)C1C(C)c3ccc(OC)c(OC)c3CN1CC2` (stereo not drawn): the growth inhibition was 0.65% in assay [1]; -43% in assay [2]; -3.25% in assay [3]; -0.95% in assay [4]; -29.6% in assay [5]; -8.6% in assay [6].
As to `COCNC(=S)c1ccc(C(N)=O)nc1C(=O)NC(C)(C)C`, the growth inhibition in assay [1] was 15.8%; in assay [2] it was 0.4%; in assay [3] it was 5.6%; in assay [4], -3.3%; in assay [5], -5.8%; in assay [6] it was 30.6%.
As for `Cc1cc(=O)[nH]c(NN2C(Cl)C(=O)C2c2ccccc2O)n1` (stereo not drawn), the growth inhibition in assay [1] is 16.4%; in assay [2] it was -31.5%; in assay [3] it was 13.3%; in assay [4], 2.95%; in assay [5] it was -9.3%; in assay [6], -13.8%.
`COc1ccc(C2=N/C(=C\c3ccccc3)C(=O)O2)cc1`: the growth inhibition is -4.05% in assay [1]; 8.6% in assay [2]; 28.4% in assay [3]; -22.4% in assay [4]; -4% in assay [5]; -0.9% in assay [6].
As for `COc1ccccc1NC(=O)C1=C(C)NC(C)=C(C(=O)Nc2ccccc2OC)C1c1ccc(C)cc1`, the growth inhibition in assay [1] was 12.7%; in assay [2] it was -10.3%; in assay [3] it was 3.75%; in assay [4], 12.1%; in assay [5] it was 12.3%; in assay [6], -0.85%.
For the molecule `CCC(CC)NC(CC)COC(=O)c1ccc(N)cc1` (stereo not drawn), the growth inhibition in assay [1] is 8.4%; in assay [2], -4.3%; in assay [3] it was -0.05%; in assay [4], -0.5%; in assay [5], 5.8%; in assay [6], -4.9%.
With `CC(=O)Nc1ccc(S(=O)(=O)O)c(OC(C)=O)c1`, the growth inhibition is 20.8% in assay [1]; -7.2% in assay [2]; 9.85% in assay [3]; -11.8% in assay [4]; 7.35% in assay [5]; 19.1% in assay [6].
For the molecule `CCN(CC)CCOC(=O)c1cc2ccccc2s1`, the growth inhibition in assay [1] was 23.2%; in assay [2], 8.85%; in assay [3] it was 13.1%; in assay [4] it was 2.85%; in assay [5], -1.35%; in assay [6], 10.4%.
Take `CN(C)N=Nc1ccc(S(C)(=O)=O)cc1`: the growth inhibition in assay [1] was 4.9%; in assay [2], 0.6%; in assay [3], 1.5%; in assay [4] it was -22.1%; in assay [5], 10.1%; in assay [6], 8.1%.
Regarding `CC(C)C(=O)/C=C/c1ccc(Cl)cc1`, the growth inhibition in assay [1] is 0.95% and -1.3%; in assay [2], -18.9% and -16.6%; in assay [3], -16.1% and -10.2%; in assay [4], -66.7% and -44.9%; in assay [5], -0.75% and -28.1%; in assay [6], -16.9% and -8.65%.
Regarding `CC(=O)CC(=O)Nc1ccc(-c2ccc(NC(=O)CC(C)=O)c(Cl)c2)cc1Cl`, the growth inhibition in assay [1] is -22.2%; in assay [2], -27.7%; in assay [3], -10.2%; in assay [4], 1.9%; in assay [5], -16.6%; in assay [6] it was -6.35%.
Take `N#Cc1cccc2c1Nc1ccccc1S2`: the growth inhibition in assay [1] is -9.75%; in assay [2], -21.8%; in assay [3], -10.7%; in assay [4], 8.8%; in assay [5] it was 5.9%; in assay [6] it was -19.9%.
For `O=[n+]1c2c(n([O-])c3ccccc31)CCCCCCCCCC2`, the growth inhibition in assay [1] is -52.6%; in assay [2], -1.95%; in assay [3], 7.15%; in assay [4] it was -35.2%; in assay [5], 0.95%; in assay [6] it was 7.9%.
On to `COC(=O)C(C(=O)OC)C1CCCC(=O)C1` (stereo not drawn), for which the growth inhibition in assay [1] was -2.3%; in assay [2], -10%; in assay [3], -10.6%; in assay [4], -6.7%; in assay [5], -24.7%; in assay [6], 13.8%.
Regarding `CN(Cc1ccccc1Cl)C(=S)NC1CCCCC1`, the growth inhibition was 62% in assay [1]; 88.8% (active) in assay [2]; 86% (active) in assay [3]; 34.8% in assay [4]; 81.3% (active) in assay [5]; 85.5% (active) in assay [6].
For `Cc1ccc(S(=O)(=O)N/N=C(\c2nc3ccc(Cl)cc3[nH]c2=O)C(O)c2cccc([N+](=O)[O-])c2)cc1` (stereo not drawn), the growth inhibition was -1.5% in assay [1]; -24% in assay [2]; -9.35% in assay [3]; 11.7% in assay [4]; -22.6% in assay [5]; -0.5% in assay [6].
In the case of `CCCCC(O)CCC` (stereo not drawn), the growth inhibition in assay [1] is -30.4%; in assay [2] it was -52.4%; in assay [3] it was -24.8%; in assay [4], 4.85%; in assay [5] it was -48.7%; in assay [6], -33.5%.
Consider `CCc1c(CC)c(CC)c(CC)c(CC)c1CC`, for which the growth inhibition in assay [1] is -42.3%; in assay [2], -14.7%; in assay [3], -36.4%; in assay [4], -39%; in assay [5], 1.05%; in assay [6] it was -31.8%.
In the case of `N[N+]#COC1C(C(=O)NN)C1C(=O)NN` (stereo not drawn), the growth inhibition in assay [1] was -15.9%; in assay [2] it was -10.4%; in assay [3], -17.5%; in assay [4], 7.75%; in assay [5], 7.05%; in assay [6], -17.9%.
As to `CC[C@H](CC[C@@H](C)[C@H]1CC[C@H]2[C@@H]3CC=C4C[C@@H](O)CC[C@]4(C)[C@H]3CC[C@]12C)C(C)C`, the growth inhibition was 26.8% and -6.4% in assay [1]; -4.1% and -11.6% in assay [2]; 26.6% and -12.2% in assay [3]; 15.9% and 7.85% in assay [4]; 5.95% and -13.2% in assay [5]; 13.1% and -3.05% in assay [6].
As for `C#CCOCC12C=CC(O1)C1C(=O)N(C)C(=O)C12` (stereo not drawn), the growth inhibition was -11.4% and 8.1% in assay [1]; 33.5% and 38.6% in assay [2]; 8.75% and -3.95% in assay [3]; 7.65% and 36.2% in assay [4]; 24.6% and 33.4% in assay [5]; -13.3% and 6.25% in assay [6].
Take `O=C(CN1CCCCCC1)Nc1ccc2c(c1)C(=O)c1ccc(NC(=O)CN3CCCCCC3)cc1C2=O`: the growth inhibition in assay [1] is -12.3%; in assay [2] it was 37.8%; in assay [3], 51.1%; in assay [4], 38.6%; in assay [5] it was 8.95%; in assay [6], 36.4%.
In the case of `Nc1c(I)cc(I)c(C(=O)O)c1I`, the growth inhibition is -44% in assay [1]; -31.9% in assay [2]; -17% in assay [3]; -14.8% in assay [4]; -25.4% in assay [5]; -39.1% in assay [6].
`NC(=S)Nc1nnc(-c2ccc(-c3nnc(NC(N)=S)o3)cc2)o1`: the growth inhibition in assay [1] is 18.4%; in assay [2] it was 6.65%; in assay [3], -21.2%; in assay [4], 5.35%; in assay [5], 2.05%; in assay [6], -8.05%.
Take `CCS(=O)(=O)CC(O)CS(=O)(=O)CC`: the growth inhibition in assay [1] is 6.5%; in assay [2], -6.35%; in assay [3] it was -38%; in assay [4], -4.95%; in assay [5], -6.35%; in assay [6] it was -15.4%.
On to `CCNc1ncnc2ncn(C)c12`, for which the growth inhibition is 18.9% in assay [1]; -6.9% in assay [2]; 15.1% in assay [3]; 12.6% in assay [4]; 15.1% in assay [5]; -0.5% in assay [6].
As to `O=C(ON=C1C=CC(=NOC(=O)c2ccccc2)C=C1)c1ccccc1`, the growth inhibition in assay [1] was 10.2%; in assay [2] it was -20.6%; in assay [3], 9.35%; in assay [4] it was 17.3%; in assay [5] it was 1.15%; in assay [6] it was 7.6%.
Take `CCCCCC(=O)CC(=O)C(CC)CC`: the growth inhibition in assay [1] was 16.4%; in assay [2] it was 12.9%; in assay [3], -1.55%; in assay [4], 1.35%; in assay [5], 6.5%; in assay [6] it was 12.9%.
Regarding `CCN(CCN1CCCCC1)c1ccccn1`, the growth inhibition in assay [1] was 11%; in assay [2], 1.3%; in assay [3], 11.4%; in assay [4], -35.7%; in assay [5], 7.45%; in assay [6], -10.9%.
